Assay [1] has as its target Sphingosine kinase 1 (Homo sapiens) (UniProt Q9NYA1). Conditions: at 1 µM.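 Further: mean SPHK1 inhibition value reported from the GSK PKIS kinase panel screen.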
The target in assay [2] is T1, Sphingosine kinase 2 (Homo sapiens) (UniProt Q9NRA0).
T1 sequence (whole entry): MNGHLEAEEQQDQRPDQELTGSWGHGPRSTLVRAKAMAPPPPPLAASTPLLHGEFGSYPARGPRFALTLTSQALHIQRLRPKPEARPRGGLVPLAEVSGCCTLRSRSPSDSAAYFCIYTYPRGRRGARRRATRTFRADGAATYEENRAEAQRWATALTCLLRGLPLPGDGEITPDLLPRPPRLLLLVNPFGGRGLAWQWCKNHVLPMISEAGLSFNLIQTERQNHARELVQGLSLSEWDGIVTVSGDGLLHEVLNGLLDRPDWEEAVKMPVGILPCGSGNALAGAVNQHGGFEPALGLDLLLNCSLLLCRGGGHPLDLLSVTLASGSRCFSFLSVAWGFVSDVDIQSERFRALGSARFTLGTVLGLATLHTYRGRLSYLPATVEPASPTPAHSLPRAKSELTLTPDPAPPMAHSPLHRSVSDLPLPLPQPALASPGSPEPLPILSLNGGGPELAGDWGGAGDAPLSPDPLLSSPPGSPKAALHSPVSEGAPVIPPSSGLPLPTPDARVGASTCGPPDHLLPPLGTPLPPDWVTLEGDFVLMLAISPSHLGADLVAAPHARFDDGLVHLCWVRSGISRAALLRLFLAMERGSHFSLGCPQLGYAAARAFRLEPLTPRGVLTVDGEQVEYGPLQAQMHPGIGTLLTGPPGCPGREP
The settings on record: at 0.1 µM.

Assay [3] deals with T1, Sphingosine kinase 2 (Homo sapiens). The settings on record: at 1 µM.
Assay [4] concerns the target Casein kinase II subunit alpha (Homo sapiens) (UniProt P68400). The settings on record: at 0.1 µM.
The target is the same in assay [5]. The settings on record: at 1 µM.
Assay [6] concerns the target T2, Inhibitor of nuclear factor kappa-B kinase subunit alpha (Homo sapiens) (UniProt O15111).
T2 sequence (whole entry): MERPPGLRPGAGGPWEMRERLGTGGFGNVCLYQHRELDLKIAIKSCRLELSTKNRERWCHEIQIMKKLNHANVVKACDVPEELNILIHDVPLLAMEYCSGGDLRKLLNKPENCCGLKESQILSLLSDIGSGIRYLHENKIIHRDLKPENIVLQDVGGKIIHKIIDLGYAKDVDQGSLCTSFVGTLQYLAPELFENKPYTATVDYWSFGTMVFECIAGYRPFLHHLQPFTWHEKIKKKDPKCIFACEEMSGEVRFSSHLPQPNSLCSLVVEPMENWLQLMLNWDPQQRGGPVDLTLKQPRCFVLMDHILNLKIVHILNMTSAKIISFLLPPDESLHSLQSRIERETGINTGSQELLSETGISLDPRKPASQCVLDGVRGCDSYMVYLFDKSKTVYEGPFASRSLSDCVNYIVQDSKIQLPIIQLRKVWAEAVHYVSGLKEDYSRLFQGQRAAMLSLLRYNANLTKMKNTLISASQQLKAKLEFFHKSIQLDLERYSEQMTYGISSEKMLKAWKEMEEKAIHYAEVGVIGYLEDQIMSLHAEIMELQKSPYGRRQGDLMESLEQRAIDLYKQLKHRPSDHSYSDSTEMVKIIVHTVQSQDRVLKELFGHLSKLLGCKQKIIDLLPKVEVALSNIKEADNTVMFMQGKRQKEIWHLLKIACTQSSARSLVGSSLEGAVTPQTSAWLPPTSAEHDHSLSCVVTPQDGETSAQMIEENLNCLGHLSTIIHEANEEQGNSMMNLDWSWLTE
Conditions: at 0.1 µM.

In assay [7] the target is T2, Inhibitor of nuclear factor kappa-B kinase subunit alpha (Homo sapiens). Conditions: at 1 µM.
Assay [8] concerns the target T3, Inhibitor of nuclear factor kappa-B kinase subunit beta (Homo sapiens) (UniProt O14920).
T3 sequence (whole entry): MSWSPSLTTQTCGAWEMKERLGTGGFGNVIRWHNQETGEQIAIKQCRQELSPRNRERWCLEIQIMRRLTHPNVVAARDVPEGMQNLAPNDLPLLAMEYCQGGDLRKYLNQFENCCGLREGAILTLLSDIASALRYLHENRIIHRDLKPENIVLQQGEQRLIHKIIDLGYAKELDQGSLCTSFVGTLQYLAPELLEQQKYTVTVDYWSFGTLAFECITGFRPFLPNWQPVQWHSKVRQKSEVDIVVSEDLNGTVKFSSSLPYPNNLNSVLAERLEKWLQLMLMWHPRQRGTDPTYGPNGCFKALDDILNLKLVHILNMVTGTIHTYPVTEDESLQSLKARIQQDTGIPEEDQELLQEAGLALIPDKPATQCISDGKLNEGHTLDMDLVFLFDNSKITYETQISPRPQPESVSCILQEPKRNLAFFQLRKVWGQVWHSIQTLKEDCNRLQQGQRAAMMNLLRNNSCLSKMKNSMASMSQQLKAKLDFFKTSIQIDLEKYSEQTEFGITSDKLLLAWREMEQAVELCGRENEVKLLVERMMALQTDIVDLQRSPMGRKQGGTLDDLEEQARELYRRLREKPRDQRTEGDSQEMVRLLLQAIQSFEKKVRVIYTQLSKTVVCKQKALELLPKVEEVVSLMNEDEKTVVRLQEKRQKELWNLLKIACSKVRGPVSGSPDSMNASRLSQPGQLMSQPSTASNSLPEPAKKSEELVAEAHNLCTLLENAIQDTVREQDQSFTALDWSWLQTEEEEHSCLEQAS
The settings on record: at 0.1 µM.

In assay [9] the target is T3, Inhibitor of nuclear factor kappa-B kinase subunit beta (Homo sapiens). The settings on record: at 1 µM.
In assay [10] the target is T4, Inhibitor of nuclear factor kappa-B kinase subunit epsilon (Homo sapiens) (UniProt Q14164).
T4 sequence (whole entry): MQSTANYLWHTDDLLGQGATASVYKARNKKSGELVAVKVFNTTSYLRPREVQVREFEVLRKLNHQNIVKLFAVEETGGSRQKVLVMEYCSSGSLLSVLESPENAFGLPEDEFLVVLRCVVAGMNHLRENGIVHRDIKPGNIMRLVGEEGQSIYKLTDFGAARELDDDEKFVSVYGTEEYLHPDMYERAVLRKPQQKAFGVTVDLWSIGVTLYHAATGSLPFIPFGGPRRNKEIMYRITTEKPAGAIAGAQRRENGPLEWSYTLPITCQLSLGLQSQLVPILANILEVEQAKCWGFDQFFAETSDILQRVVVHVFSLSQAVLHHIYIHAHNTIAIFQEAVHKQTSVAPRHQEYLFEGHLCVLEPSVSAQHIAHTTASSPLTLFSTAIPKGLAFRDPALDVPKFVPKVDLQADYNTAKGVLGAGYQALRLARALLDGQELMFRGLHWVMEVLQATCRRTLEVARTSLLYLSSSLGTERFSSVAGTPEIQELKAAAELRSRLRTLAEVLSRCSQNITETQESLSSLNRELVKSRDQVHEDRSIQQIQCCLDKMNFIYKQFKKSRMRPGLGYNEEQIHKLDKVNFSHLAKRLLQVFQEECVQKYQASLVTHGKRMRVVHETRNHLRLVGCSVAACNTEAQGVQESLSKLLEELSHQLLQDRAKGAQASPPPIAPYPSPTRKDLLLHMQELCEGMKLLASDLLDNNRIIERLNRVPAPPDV
Conditions: at 0.1 µM.

Assay [11] has as its target T4, Inhibitor of nuclear factor kappa-B kinase subunit epsilon (Homo sapiens). Conditions: at 1 µM.
Assay [12] has as its target T5, Serine/threonine-protein kinase Nek1 (Homo sapiens) (UniProt Q96PY6).
T5 sequence (whole entry): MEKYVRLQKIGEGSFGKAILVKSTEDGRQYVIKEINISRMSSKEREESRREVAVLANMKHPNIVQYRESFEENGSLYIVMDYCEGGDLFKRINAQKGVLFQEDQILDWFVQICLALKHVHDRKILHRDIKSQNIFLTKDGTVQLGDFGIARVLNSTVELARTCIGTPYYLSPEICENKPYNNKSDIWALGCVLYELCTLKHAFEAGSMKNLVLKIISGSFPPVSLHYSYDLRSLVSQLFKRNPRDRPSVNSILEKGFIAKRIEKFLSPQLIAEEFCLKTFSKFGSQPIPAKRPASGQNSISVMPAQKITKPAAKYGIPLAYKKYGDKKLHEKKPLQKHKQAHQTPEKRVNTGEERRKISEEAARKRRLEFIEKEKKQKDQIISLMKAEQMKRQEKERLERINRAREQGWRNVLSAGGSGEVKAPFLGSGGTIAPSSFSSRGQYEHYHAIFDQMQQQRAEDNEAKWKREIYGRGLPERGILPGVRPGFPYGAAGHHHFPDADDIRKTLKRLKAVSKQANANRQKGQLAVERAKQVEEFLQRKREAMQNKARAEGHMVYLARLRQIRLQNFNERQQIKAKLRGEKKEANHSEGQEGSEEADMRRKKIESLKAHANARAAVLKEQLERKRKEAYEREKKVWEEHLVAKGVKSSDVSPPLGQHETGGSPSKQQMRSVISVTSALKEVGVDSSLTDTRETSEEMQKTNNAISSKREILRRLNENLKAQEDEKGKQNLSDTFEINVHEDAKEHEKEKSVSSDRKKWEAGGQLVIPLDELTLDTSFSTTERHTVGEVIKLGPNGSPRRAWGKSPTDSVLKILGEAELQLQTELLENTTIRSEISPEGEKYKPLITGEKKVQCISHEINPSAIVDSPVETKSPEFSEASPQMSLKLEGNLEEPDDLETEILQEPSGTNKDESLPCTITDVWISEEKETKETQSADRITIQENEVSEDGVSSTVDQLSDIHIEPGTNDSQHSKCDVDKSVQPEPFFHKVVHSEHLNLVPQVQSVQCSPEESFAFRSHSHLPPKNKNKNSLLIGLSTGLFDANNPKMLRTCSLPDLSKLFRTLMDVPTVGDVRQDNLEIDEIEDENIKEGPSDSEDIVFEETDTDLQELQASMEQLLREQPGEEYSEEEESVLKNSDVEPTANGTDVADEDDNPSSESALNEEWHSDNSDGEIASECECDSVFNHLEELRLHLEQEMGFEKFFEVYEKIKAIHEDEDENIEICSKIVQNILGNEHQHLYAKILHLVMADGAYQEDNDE
Conditions: at 0.1 µM.

In assay [13] the target is T5, Serine/threonine-protein kinase Nek1 (Homo sapiens). The settings on record: at 1 µM.
For assay [14], the target named is T6, Serine/threonine-protein kinase Nek2 (Homo sapiens) (UniProt P51955).
T6 sequence (whole entry): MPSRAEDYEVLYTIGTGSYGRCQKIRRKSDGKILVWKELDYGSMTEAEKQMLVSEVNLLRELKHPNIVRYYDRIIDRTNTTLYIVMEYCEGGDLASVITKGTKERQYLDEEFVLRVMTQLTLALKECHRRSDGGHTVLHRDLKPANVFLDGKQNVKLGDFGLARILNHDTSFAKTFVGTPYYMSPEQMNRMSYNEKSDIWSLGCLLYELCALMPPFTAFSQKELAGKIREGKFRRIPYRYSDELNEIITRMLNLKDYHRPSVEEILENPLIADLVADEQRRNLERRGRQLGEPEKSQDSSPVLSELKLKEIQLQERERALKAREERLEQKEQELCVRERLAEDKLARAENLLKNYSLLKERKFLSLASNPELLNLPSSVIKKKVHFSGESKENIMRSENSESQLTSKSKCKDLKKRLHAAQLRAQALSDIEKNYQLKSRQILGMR
The settings on record: at 0.1 µM.

In assay [15] the target is T6, Serine/threonine-protein kinase Nek2 (Homo sapiens). Conditions: at 1 µM.
The target of assay [16] is Serine/threonine-protein kinase Nek6 (Homo sapiens) (UniProt Q9HC98). Conditions: at 0.1 µM.
Chain of Serine/threonine-protein kinase Nek6 (Homo sapiens) (Q9HC98 whole entry): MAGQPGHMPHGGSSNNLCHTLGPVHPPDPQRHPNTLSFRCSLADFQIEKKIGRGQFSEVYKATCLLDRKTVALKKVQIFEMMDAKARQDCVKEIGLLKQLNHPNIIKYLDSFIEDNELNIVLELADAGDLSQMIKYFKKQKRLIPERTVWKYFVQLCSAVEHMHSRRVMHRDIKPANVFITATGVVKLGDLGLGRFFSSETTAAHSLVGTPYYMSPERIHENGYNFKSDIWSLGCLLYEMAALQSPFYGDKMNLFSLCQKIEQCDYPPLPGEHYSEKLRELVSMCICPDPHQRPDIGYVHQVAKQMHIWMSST
For assay [17] the target is unchanged. Conditions: at 1 µM.
The target in assay [18] is Serine/threonine-protein kinase Nek7 (Homo sapiens) (UniProt Q8TDX7). The settings on record: at 0.1 µM.
Chain of Serine/threonine-protein kinase Nek7 (Homo sapiens) (Q8TDX7 whole entry, looked up): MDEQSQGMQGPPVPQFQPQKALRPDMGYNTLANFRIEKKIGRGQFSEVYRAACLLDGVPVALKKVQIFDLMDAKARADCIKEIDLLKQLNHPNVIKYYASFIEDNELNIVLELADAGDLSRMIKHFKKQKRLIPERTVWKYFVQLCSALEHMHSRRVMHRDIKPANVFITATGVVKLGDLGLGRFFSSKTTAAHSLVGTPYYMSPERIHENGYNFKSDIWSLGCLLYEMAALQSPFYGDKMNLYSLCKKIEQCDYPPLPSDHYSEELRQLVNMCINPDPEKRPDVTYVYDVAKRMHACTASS
For assay [19] the target is unchanged. The settings on record: at 1 µM.
Assay [20] addresses T7, Serine/threonine-protein kinase Nek9 (Homo sapiens) (UniProt Q8TD19).
T7 sequence (whole entry): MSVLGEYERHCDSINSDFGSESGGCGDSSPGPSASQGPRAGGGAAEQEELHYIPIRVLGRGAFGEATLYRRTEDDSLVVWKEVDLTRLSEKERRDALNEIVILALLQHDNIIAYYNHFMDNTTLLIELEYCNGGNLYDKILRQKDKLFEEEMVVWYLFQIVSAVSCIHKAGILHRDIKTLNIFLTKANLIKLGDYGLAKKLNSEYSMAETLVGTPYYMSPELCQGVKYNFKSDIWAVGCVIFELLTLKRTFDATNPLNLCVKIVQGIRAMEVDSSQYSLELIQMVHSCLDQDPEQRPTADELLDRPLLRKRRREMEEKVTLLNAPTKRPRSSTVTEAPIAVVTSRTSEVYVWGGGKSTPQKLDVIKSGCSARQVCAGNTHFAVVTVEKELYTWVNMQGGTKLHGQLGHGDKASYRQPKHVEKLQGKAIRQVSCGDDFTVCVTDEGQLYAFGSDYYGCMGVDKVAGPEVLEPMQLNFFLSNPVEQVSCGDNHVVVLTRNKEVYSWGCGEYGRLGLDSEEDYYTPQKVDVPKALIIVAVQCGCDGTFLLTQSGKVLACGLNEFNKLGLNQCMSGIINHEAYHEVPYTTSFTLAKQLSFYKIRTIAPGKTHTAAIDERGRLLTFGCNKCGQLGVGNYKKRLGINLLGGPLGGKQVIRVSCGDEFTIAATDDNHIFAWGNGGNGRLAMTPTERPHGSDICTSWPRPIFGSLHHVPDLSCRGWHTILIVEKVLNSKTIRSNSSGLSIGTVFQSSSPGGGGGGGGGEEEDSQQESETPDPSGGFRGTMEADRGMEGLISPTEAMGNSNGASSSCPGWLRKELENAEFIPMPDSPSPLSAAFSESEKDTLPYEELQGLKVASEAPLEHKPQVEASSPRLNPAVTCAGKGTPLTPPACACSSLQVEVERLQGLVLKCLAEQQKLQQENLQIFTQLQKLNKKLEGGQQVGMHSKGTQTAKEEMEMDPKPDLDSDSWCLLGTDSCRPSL
Conditions: at 0.1 µM.

The text below walks through data of ChEMBL document CHEMBL1961873, “Compounds: GSK PKIS; Assays: Nanosyn kinase panel” (2012).

Chain of Casein kinase II subunit alpha (Homo sapiens) (P68400 whole entry, looked up): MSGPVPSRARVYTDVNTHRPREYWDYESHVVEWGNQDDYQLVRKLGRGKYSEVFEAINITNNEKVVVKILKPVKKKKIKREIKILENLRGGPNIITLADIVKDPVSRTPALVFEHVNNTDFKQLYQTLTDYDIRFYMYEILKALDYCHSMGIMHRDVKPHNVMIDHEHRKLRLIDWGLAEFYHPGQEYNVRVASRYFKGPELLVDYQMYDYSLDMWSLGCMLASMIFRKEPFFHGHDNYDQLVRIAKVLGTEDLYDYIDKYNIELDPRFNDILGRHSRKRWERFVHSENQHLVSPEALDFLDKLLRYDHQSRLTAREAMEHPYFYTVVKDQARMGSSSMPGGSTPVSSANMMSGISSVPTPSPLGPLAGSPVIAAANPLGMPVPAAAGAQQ
Chain of Sphingosine kinase 1 (Homo sapiens) (Q9NYA1 whole entry): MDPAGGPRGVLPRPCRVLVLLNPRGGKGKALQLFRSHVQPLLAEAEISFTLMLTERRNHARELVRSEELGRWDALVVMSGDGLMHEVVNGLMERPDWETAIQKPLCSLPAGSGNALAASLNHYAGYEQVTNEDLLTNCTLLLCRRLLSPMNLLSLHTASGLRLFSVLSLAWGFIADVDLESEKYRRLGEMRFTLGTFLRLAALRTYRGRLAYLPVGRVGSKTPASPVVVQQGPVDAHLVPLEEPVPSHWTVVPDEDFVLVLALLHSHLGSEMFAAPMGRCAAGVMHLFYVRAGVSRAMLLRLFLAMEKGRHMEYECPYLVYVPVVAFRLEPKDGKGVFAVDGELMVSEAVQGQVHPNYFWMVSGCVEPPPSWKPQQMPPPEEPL

Consider `COc1cc(Nc2nccc(Nc3ccc4c(C)n[nH]c4c3)n2)cc(OC)c1OC`, for which the inhibition in assay [1] was 1.98%; in assay [2], -1.28%; in [3] it was 0.88%; in [4], 0.37%; in assay [5], 0.29%; in [6], 2.2%. The inhibition in assay [7] was -0.92%; in [8], 3.27%; in assay [9] it was 17%; in [10], 0.88%; in assay [11], 12.9%; in assay [12], 1.89%. Also, the inhibition in [13] is 7.77%; in assay [14], 0.97%; in assay [15], 0.41%; in assay [16], -1.67%; in assay [17], -0.68%; in assay [18], 3.64%. In addition, the inhibition in assay [19] was determined as 2.17%; in assay [20], 0.16%.
